Test results published in publication PMC5540273 (PLoS ONE, 2017).
Like-named read-outs stand apart in the source and are kept apart here.

Tests used:
[1] = system: FYN; conditions: concentration: 1 μM, replicates: in singlicate; n = 1
[2] = system: GAK; conditions: concentration: 1 μM, replicates: in singlicate; n = 1
[3] = system: T1, GCN2(Kin.Dom.2,S808G); conditions: concentration: 1 μM, replicates: in singlicate; n = 1
T1 construct: gene EIF2AK4

[4] = system: GRK1; conditions: concentration: 1 μM, replicates: in singlicate; n = 1
[5] = system: T2, GRK2; conditions: concentration: 1 μM, replicates: in singlicate; n = 1
T2 construct: gene ADRBK1

[6] = system: T3, GRK3; conditions: concentration: 1 μM, replicates: in singlicate; n = 1
T3 construct: gene ADRBK2

[7] = system: GRK4; conditions: concentration: 1 μM, replicates: in singlicate; n = 1
[8] = system: GRK7; conditions: concentration: 1 μM, replicates: in singlicate; n = 1
[9] = system: GSK3A; conditions: concentration: 1 μM, replicates: in singlicate; n = 1
[10] = system: GSK3B; conditions: n = 1
[11] = system: T4, HASPIN; conditions: concentration: 1 μM, replicates: in singlicate; n = 1
T4 construct: gene GSG2

[12] = system: HCK; conditions: concentration: 1 μM, replicates: in singlicate; n = 1
[13] = system: HIPK1; conditions: concentration: 1 μM, replicates: in singlicate; n = 1
[14] = system: HIPK2; conditions: concentration: 1 μM, replicates: in singlicate; n = 1
[15] = system: HIPK3; conditions: concentration: 1 μM, replicates: in singlicate; n = 1
[16] = system: HIPK4; conditions: concentration: 1 μM, replicates: in singlicate; n = 1
[17] = system: HPK1; conditions: concentration: 1 μM, replicates: in singlicate; n = 1
[18] = system: HUNK; conditions: concentration: 1 μM, replicates: in singlicate; n = 1
[19] = system: ICK; conditions: concentration: 1 μM, replicates: in singlicate; n = 1
[20] = system: IGF1R; conditions: concentration: 1 μM, replicates: in singlicate; n = 1
[21] = concentration: 1 μM, replicates: in singlicate
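Note: KINOMEscan kinase panel screen.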

In the case of `COc1cccc(C2=C(Nc3cccc(O)c3)C(=O)NC2=O)c1` [SB-390771], the “%Inh” value [1] is reported as 0%, the “%Inh” value [2] is reported as 0% and the “%Inh” value [3] is reported as 0%. For the same compound, the “%Inh” value [4] was 4%, the “%Inh” value [5] was 0% and the “%Inh” value [6] was 31%. The “%Inh” value [7] was 0%, the “%Inh” value [8] was 100% and the “%Inh” value [9] was 0%. The “%Inh” value ([10]; 1 µM) was 13%, the “%Inh” value [11] was 4% and the “%Inh” value [12] was 0%. The “%Inh” value [13] was 0%, the “%Inh” value [14] was 0% and the “%Inh” value [15] was 29%. The “%Inh” value [16] was 0%, the “%Inh” value [17] was 51% and the “%Inh” value [18] was 0%. For the same compound, the “%Inh” value [19] was 3% and the “%Inh” value [20] was 19%.
With `CCn1c(-c2nonc2N)nc2c(-c3ccccc3)ncc(OCCCN)c21.O=C(O)C(F)(F)F.O=C(O)C(F)(F)F` [GSK260205] the “%Inh” value [1] was 0%, the “%Inh” value [2] was 83% and the “%Inh” value [3] was 0%. The “%Inh” value [4] was 0%, the “%Inh” value [5] was 0% and the “%Inh” value [6] was 63%. For the same compound, the “%Inh” value [7] was 0%, the “%Inh” value [8] was 0% and the “%Inh” value [9] was 15%. The “%Inh” value [10, 21] was 17%, the “%Inh” value [11] was 9% and the “%Inh” value [12] was 0%. For the same compound, the “%Inh” value [13] was 0%, the “%Inh” value [14] was 0% and the “%Inh” value [15] was 38%. The “%Inh” value [16] was 0%, the “%Inh” value [17] was 0% and the “%Inh” value [18] was 0%. The “%Inh” value [19] was 10% and the “%Inh” value [20] was 0%.
For `COc1cc(Nc2ccnc3cc(-c4ccncc4)ccc23)cc(OC)c1OC.Cl` [GW494610], the “%Inh” value [1] was 75%, the “%Inh” value [2] was 84% and the “%Inh” value [3] was 0%. For the same compound, the “%Inh” value [4] was 4%, the “%Inh” value [5] was 0% and the “%Inh” value [6] was 35%. For the same compound, the “%Inh” value [7] was 5%, the “%Inh” value [8] was 0% and the “%Inh” value [9] was 10%. For the same compound, the “%Inh” value [10, 21] was 0%, the “%Inh” value [11] was 40% and the “%Inh” value [12] was 83%. The “%Inh” value [13] was 0%, the “%Inh” value [14] was 0% and the “%Inh” value [15] was 13%. For the same compound, the “%Inh” value [16] was 0%, the “%Inh” value [17] was 0% and the “%Inh” value [18] was 52%. For the same compound, the “%Inh” value [19] was 0% and the “%Inh” value [20] was 0%.
`CS(=O)(=O)c1cccc(CNc2nc(Nc3ccc4c(c3)CCC(=O)N4)ncc2C(F)(F)F)c1` was tested, and the “%Inh” value [1] was 10%, the “%Inh” value [2] was 16% and the “%Inh” value [3] was 0%. For the same compound, the “%Inh” value [4] was 24%, the “%Inh” value [5] was 0% and the “%Inh” value [6] was 0%. For the same compound, the “%Inh” value [7] was 0%, the “%Inh” value [8] was 0% and the “%Inh” value [9] was 55%. For the same compound, the “%Inh” value [10, 21] was 0%, the “%Inh” value [11] was 0% and the “%Inh” value [12] was 0%. For the same compound, the “%Inh” value [13] was 31%, the “%Inh” value [14] was 3% and the “%Inh” value [15] was 0%. For the same compound, the “%Inh” value [16] was 22%, the “%Inh” value [17] was 41% and the “%Inh” value [18] was 0%. For the same compound, the “%Inh” value [19] was 0% and the “%Inh” value [20] was 5%.
For `Cc1ccc(O)cc1Nc1ccnc2cc(-c3ccc(CN4CCCCC4)o3)ccc12` [GW557777], the “%Inh” value [1] was 99.7%, the “%Inh” value [2] was 99.6% and the “%Inh” value [3] was 0%. The “%Inh” value [4] was 0%, the “%Inh” value [5] was 0% and the “%Inh” value [6] was 0%. For the same compound, the “%Inh” value [7] was 13%, the “%Inh” value [8] was 0% and the “%Inh” value [9] was 0%. For the same compound, the “%Inh” value [10, 21] was 0%, the “%Inh” value [11] was 0% and the “%Inh” value [12] was 99.4%. For the same compound, the “%Inh” value [13] was 0%, the “%Inh” value [14] was 0% and the “%Inh” value [15] was 0%. For the same compound, the “%Inh” value [16] was 0%, the “%Inh” value [17] was 37% and the “%Inh” value [18] was 32%. The “%Inh” value [19] was 0% and the “%Inh” value [20] was 0%.
In the case of `COc1cccc2c(-c3ccncc3)c(-c3ccc(F)cc3)nn12` [GW468513], the “%Inh” value [1] is reported as 27%, the “%Inh” value [2] is reported as 83% and the “%Inh” value [3] is reported as 18%. The “%Inh” value [4] was 0%, the “%Inh” value [5] was 0% and the “%Inh” value [6] was 38%. The “%Inh” value [7] was 0%, the “%Inh” value [8] was 0% and the “%Inh” value [9] was 4%. For the same compound, the “%Inh” value [10, 21] was 3%, the “%Inh” value [11] was 15% and the “%Inh” value [12] was 0%. For the same compound, the “%Inh” value [13] was 0%, the “%Inh” value [14] was 0% and the “%Inh” value [15] was 10%. For the same compound, the “%Inh” value [16] was 4%, the “%Inh” value [17] was 37% and the “%Inh” value [18] was 18%. For the same compound, the “%Inh” value [19] was 9% and the “%Inh” value [20] was 9%.
With `CSc1ccc(NC2=C(c3ccc(Cl)cc3)C(=O)NC2=O)cc1` [SB-317658] the “%Inh” value [1] was 4%, the “%Inh” value [2] was 12% and the “%Inh” value [3] was 0%. For the same compound, the “%Inh” value [4] was 2%, the “%Inh” value [5] was 21% and the “%Inh” value [6] was 12%. The “%Inh” value [7] was 5%, the “%Inh” value [8] was 26% and the “%Inh” value [9] was 37%. The “%Inh” value ([10]; 1 µM) was 0%, the “%Inh” value [11] was 0% and the “%Inh” value [12] was 32%. The “%Inh” value [13] was 2%, the “%Inh” value [14] was 3% and the “%Inh” value [15] was 7%. For the same compound, the “%Inh” value [16] was 6%, the “%Inh” value [17] was 9% and the “%Inh” value [18] was 4%. For the same compound, the “%Inh” value [19] was 19% and the “%Inh” value [20] was 3%.
In the case of `CNc1nccc(-c2ccc3c(N)n[nH]c3c2)n1` [GSK2206003], the “%Inh” value [1] is reported as 17%, the “%Inh” value [2] is reported as 69% and the “%Inh” value [3] is reported as 0%. For the same compound, the “%Inh” value [4] was 0%, the “%Inh” value [5] was 15% and the “%Inh” value [6] was 23%. The “%Inh” value [7] was 46%, the “%Inh” value [8] was 14% and the “%Inh” value [9] was 14%. The “%Inh” value [10, 21] was 0%, the “%Inh” value [11] was 93% and the “%Inh” value [12] was 0%. The “%Inh” value [13] was 34%, the “%Inh” value [14] was 0% and the “%Inh” value [15] was 37%. The “%Inh” value [16] was 42%, the “%Inh” value [17] was 55% and the “%Inh” value [18] was 0%. For the same compound, the “%Inh” value [19] was 0% and the “%Inh” value [20] was 22%.
With `O=C(Nc1n[nH]c2nc(-c3ccccc3O)ccc12)C1CC1` [SB-711880] the “%Inh” value [1] was 0%, the “%Inh” value [2] was 0% and the “%Inh” value [3] was 26%. The “%Inh” value [4] was 49%, the “%Inh” value [5] was 0% and the “%Inh” value [6] was 0%. For the same compound, the “%Inh” value [7] was 28%, the “%Inh” value [8] was 12% and the “%Inh” value [9] was 87%. The “%Inh” value ([10]; 1 µM) was 53%, the “%Inh” value [11] was 0% and the “%Inh” value [12] was 0%. The “%Inh” value [13] was 27%, the “%Inh” value [14] was 7% and the “%Inh” value [15] was 0%. The “%Inh” value [16] was 0%, the “%Inh” value [17] was 0% and the “%Inh” value [18] was 0%. The “%Inh” value [19] was 26% and the “%Inh” value [20] was 0%.
For `COc1ccc(C2=C(Nc3cccc(O)c3)C(=O)NC2=O)cc1` [SB-390766], the “%Inh” value [1] was 34%, the “%Inh” value [2] was 0% and the “%Inh” value [3] was 61%. The “%Inh” value [4] was 0%, the “%Inh” value [5] was 0% and the “%Inh” value [6] was 33%. For the same compound, the “%Inh” value [7] was 0%, the “%Inh” value [8] was 0% and the “%Inh” value [9] was 41%. For the same compound, the “%Inh” value ([10]; 1 µM) was 35%, the “%Inh” value [11] was 0% and the “%Inh” value [12] was 41%. For the same compound, the “%Inh” value [13] was 0%, the “%Inh” value [14] was 2% and the “%Inh” value [15] was 63%. For the same compound, the “%Inh” value [16] was 93.5%, the “%Inh” value [17] was 36% and the “%Inh” value [18] was 0%. The “%Inh” value [19] was 10% and the “%Inh” value [20] was 0%.
